Data as given in PubChem BioAssay (Tox21).
Results filed as inconclusive are left out. Entries that show only a call come without a potency. A number with no mark means an inactive call. Activity calls are given as the source filed them. Calls come from the whole dose curve; as a rule, active = well fitted inhibition curve with a large enough effect in the signal ratio in the repeat runs, with a control signal flat; inconclusive = weak or mixed curves, or effect the other way; inactive = flat fitted curve, though single readings scatter; the % refers to the signal ratio.
Potency is the fitted concentration of half-maximal effect.

Each compound was assayed against D(2) dopamine receptor (Homo sapiens) (UniProt P14416) (assay: Dopamine D2 receptor (DRD2) small molecule antagonists, cell-based qHTS assay (AID 1963595)). Settings: HEK293-DRD2 cAMP HTRF antagonist mode; series mostly up to 92.4 µM.
Sequence of D(2) dopamine receptor (Homo sapiens) (P14416 whole entry, looked up): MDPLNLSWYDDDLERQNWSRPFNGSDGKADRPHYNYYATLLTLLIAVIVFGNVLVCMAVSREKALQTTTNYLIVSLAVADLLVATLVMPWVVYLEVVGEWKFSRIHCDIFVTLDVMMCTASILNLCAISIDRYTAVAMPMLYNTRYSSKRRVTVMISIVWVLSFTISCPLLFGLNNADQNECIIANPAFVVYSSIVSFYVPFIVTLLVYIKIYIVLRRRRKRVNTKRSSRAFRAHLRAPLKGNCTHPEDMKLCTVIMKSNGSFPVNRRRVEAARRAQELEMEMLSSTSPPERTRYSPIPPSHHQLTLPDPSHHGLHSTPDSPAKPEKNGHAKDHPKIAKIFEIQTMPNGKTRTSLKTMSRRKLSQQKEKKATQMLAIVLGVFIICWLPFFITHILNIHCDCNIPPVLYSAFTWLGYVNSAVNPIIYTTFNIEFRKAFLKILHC
Text: National Center for Advancing Translational Sciences [NCATS]
Division of Preclinical Innovation [DPI]
U.S. Environmental Protection Agency [EPA]
National Institutes of Environmental Health Sciences [NIEHS]
National Toxicology Program [NTP]
U.S. Food and Drug Administration [FDA]
DRD2 is the D2 subtype of the dopamine receptor, which is coupled to Gi subtype of G protein-coupled receptor. This G protein-coupled receptor inhibits adenylyl cyclase activity. The DRD2-HEK293 cell line stably expressing D2 dopamine receptor can be used for screening agonists and antagonists of interactions between D2 and its ligands. The Hek293-DRD2 cAMP assay is based on HTRF technology. It measures changes of cAMP accumulation in response to Gi coupled GPCR activation or inhibition.
Tox21 Assay Protocol Summary:
DRD2-Hek293 cells were dispensed at 600 cells/3uL/well in 1536-well white plates using a Multidrop Dispenser. After the assay plates were incubated at a 37 C/5% CO2 incubator for 24 h, 1 uL of Ro20-1724 at final concentration of 0.1 mM was transferred to the assay plate by a Flying Reagent Dispenser. Following Ro20-1724 addition, 23 nL of compound dissolved in DMSO, positive controls or DMSO only was added to the assay plates via Wako pintool station. The assay plates were incubated at room temperature for 10 min. Next, 1 uL of mixture of NKH477 (final concentration at 200 nM) and quinpirole (final concentration at 12 nM) was added into the plates. After the assay plates were incubated at room temperature for an additional 30 min, 2.5 ul/well of cAMP-d2 and 2.5 ul/well of anti-cAMP-cryptate were added respectively into the assay plates using a Flying Reagent Dispenser. The plates were incubated at room temperature for 1 h. The fluorescence intensity in the plates was measured at 340 nm excitation and 665 & 620 nm emission by an Envision plate reader.
`COc1cc2ncnc(Nc3ccc(F)c(Cl)c3)c2cc1OCCCN1CCOCC1` was tested, and the Potency was 29.8 µM (active).
For `C1CCC2=NCCCN2CC1`, the Potency was “inactive”.
`NCc1cccc(C2CCN(C(=O)c3ccc(C#Cc4ccccc4F)o3)CC2)c1` was tested, and the Potency was 54.5 µM (active).
For `C=C(C)[C@@H]1CC=C(C)C(=O)C1`, the Potency was “inactive”.
In the case of `Brc1c2ccccc2c(Br)c2ccccc12`, the activity change, negative = inhibition was -0.559% [at 8.38 µM].
In the case of `Cc1ccc(Br)cc1`, the Potency was “inactive”.
`Cc1ccc(C(N)=O)cc1N` was tested, and the Potency was “inactive”.
In the case of `CN1CCN(C(=O)C2CCCCC2)CC1`, the Potency was “inactive”.
`c1ccc(Sc2ccccc2)cc1` was tested, and the Potency was “inactive”.
In the case of `COc1cc(C)nc(-n2nc(C)cc2OC)n1`, the Potency was “inactive”.
With `CN[C@@H]1[C@@H](O)[C@@H](O[C@@H]2[C@H](O)[C@H](O[C@H]3OC(CN)=CC[C@H]3N)[C@@H](N)C[C@H]2N)OCC1(C)O` (stereo not given in full) the Potency was “inactive”.
`Cc1cccc(C(=O)O)c1O` was tested, and the Potency was “inactive”.
For `CC(C)OC(=O)OCOP(=O)(CO[C@H](C)Cn1cnc2c(N)ncnc21)OCOC(=O)OC(C)C`, the Potency was “inactive”.
With `CN(C)CCCN1c2ccccc2Sc2ccc(C(F)(F)F)cc21` the Potency was 0.0596 µM (active).
For `CCCCCCCCCCCCCC(=O)OC`, the Potency was “inactive”.
For `CC(=O)C(=O)CC(C)C`, the Potency was “inactive”.
In the case of `C=C(C)C(=O)OCCOCCOCCOCCOC(=O)C(=C)C`, the Potency was “inactive”.
For `NCCN1CCOCC1`, the Potency was “inactive”.
In the case of `CCCCN1C(=O)c2ccccc2C1=O`, the Potency was “inactive”.
For `COC(=O)[C@@H]1CC2=CC(=O)CC[C@]2(C)[C@@]23O[C@@H]2C[C@@]2(C)[C@@H](CC[C@@]24CCC(=O)O4)[C@H]13`, the Potency was “inactive”.
With `CCCCc1cc2ccccc2c(OCCN(C)C)n1` the Potency was “inactive”.
`CC1(C)[C@@H](O)CC[C@]2(C)[C@H]3C(=O)C=C4[C@@H]5C[C@@](C)(C(=O)O)CC[C@]5(C)CC[C@@]4(C)[C@]3(C)CC[C@@H]12` was tested, and the Potency was “inactive”.
With `CN(CCCN1c2ccccc2CCc2ccccc21)CC(=O)c1ccc(Cl)cc1` the Potency was “inactive”.
For `Cc1cc2cc3c(C)cc(=O)oc3c(C)c2o1`, the Potency was “inactive”.
`COc1ccc(-c2cc(=S)ss2)cc1` was tested, and the Potency was “inactive”.
For `CC(C)NC[C@@H](O)COc1cccc2ccccc12`, the Potency was “inactive”.
`CC(=O)OC1C2(C)CCC(C2)C1(C)C` (stereo not given) was tested, and the Potency was “inactive”.
`O=C(Cl)c1c(Cl)cccc1Cl` was tested, and the Potency was “inactive”.
In the case of `O=C1CCCCCCCCCCCC(=O)OCCO1`, the Potency was “inactive”.
In the case of `O=C(O)CN1C(=O)c2cccc3cccc(c23)C1=O`, the Potency was “inactive”.
`O=S(=O)(O)SSS(=O)(=O)O` was tested, and the Potency was “inactive”.
`COc1cc(C(C)(C)C)c(O)c(C(C)(C)C)c1` was tested, and the Potency was “inactive”.
In the case of `C=C1c2cccc(O)c2C(O)=C2C(=O)[C@]3(O)C(O)=C(C(N)=O)C(=O)[C@@H](N(C)C)[C@@H]3[C@@H](O)[C@H]12`, the Potency was “inactive”.
With `CCCCCCCCCC(C)C=O` (stereo not given) the Potency was “inactive”.
`CCn1ccc(NS(=O)(=O)c2ccc(N)cc2)nc1=O` was tested, and the Potency was “inactive”.
For `c1ccc(-c2ccc(C(c3ccccc3)n3ccnc3)cc2)cc1` (stereo not given), the Potency was “inactive”.
For `O=P(c1ccccc1)(c1ccccc1)c1ccccc1`, the Potency was “inactive”.
For `COP(=O)(OC)OC(c1ccc(Cl)cc1)P(=O)(OC)OC` (stereo not given), the Potency was “inactive”.
`CCCNC(C)C(=O)Nc1c(C)csc1C(=O)OC` (stereo not given) was tested, and the Potency was “inactive”.
With `CC(C)N1C(=O)c2ccccc2C1=O` the Potency was “inactive”.
